Bioassay records deposited in PubChem by National Center for Advancing Translational Sciences (NCATS).
Compounds with a hit are over-represented: about 13% of the library has one in this group of screens.
Pf growth 48h: Primary qHTS for delayed death inhibitors of the malarial parasite plastid, 48 hour incubation; P. falciparum luciferase growth in erythrocytes, 48 h; Potency, µM (titrated, usually from 28.7 µM), inactives show at the highest dose activity change, negative = inhibition, usual class: inhibitors; hit rate 5.9% among 310,000; AID 504832, 2011; also: potency is read from the fitted curve at half-maximal effect
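Read-out is firefly luciferase luminescence from an integrated reporter in P. falciparum, so falling signal marks reduced parasite growth. Infected erythrocytes were at 2% hematocrit and 0.1% parasitemia (final) in Albumax-supplemented RPMI 1640.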
HCV inhibitor: qHTS Assay for Inhibitors of Hepatitis C Virus (HCV); Huh7.5.1 HCVcc-Cre infection, luciferase reporter, 44 h; Potency, µM (series often up to 41.8 µM), inactives show at the top dose activity change, negative = inhibition, usual class: inhibitors; hit rate 3.4% among 340,000; also: potency is read from the fitted curve at half-maximal effect
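After 44 h co-culture of compound, cells and HCVcc-Cre (~0.5 moi), substrate is added for 15 min at room temperature and luciferase measured over 15 sec. Cells were seeded at 1,000/well and pre-cultured 4 h.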
Pf growth 96h: Primary qHTS for delayed death inhibitors of the malarial parasite plastid, 96 hour incubation; hit rate 6.9% among 320,000; AID 504834, 2011; P. falciparum luciferase reporter growth, 96 h; Potency, µM (titrated, usually from 28.7 µM), inactives show top-dose activity change, negative = inhibition, usual class: inhibitors; also: potency is read from the fitted curve at half-maximal effect
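Parasite growth measured via integrated firefly luciferase reporter in P. falciparum. Infected erythrocytes at 2% hematocrit, 0.05% parasitemia final were treated 96 hours at 37 C under 5% CO2, and luminescence was read.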
HCMV inh: qHTS Assay for inhibitors of the human cytomegalovirus (HCMV); activity change, negative = inhibition, % at 57.5 µM; hit rate 4.5% among 410,000; AID 1259415, 2018; HFF cells, HCMV-luciferase reporter, 72 h; active compounds read low; in the data active = activity change below about -60%; inconclusive = no clear call, values can overlap the other calls; inactive = above about -39%
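Inhibition of viral replication was scored as loss of reporter luminescence in HFFs infected with HCMV-luciferase (MOI 1 PFU/cell) for 72 h; compounds tested at 2 doses, normalized to buffer and Salinomycin controls.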
Starred values were filed as active, the others as inactive; ! = repeats disagree. Unless noted, calls follow the shape of the dose curve; as a rule, active = well fitted inhibition curve with a large enough effect; inconclusive = small, poorly fitted or top-dose-only effect, or another doubt; inactive = no such curve, though single readings can be large or run the other way. % is scaled to controls: 0 for no effect and ±100 for the full control effect.

Results for COc1cc(CCCN2C(=S)NC[C@H]2Cc2ccc(O)cc2)cc(OC)c1OC ?
Pf growth 48h: 9.9%; HCV inhibitor: 11.2µM*; Pf growth 96h: -0.9%; HCMV inh: -12.7

How did CCN(CC)CCCNC(=O)c1oc2ccc(S(=O)(=O)N3CC(C)CC(C)C3)cc2c1C (configuration not stated) do in these assays?
Pf growth 48h: inconclusive; HCV inhibitor: 22.4µM*; Pf growth 96h: 1.4%; HCMV inh: -98.2*

Results for Cc1cc(C)nc(-n2ncc3c2CC(c2ccc(F)cc2)CC3=O)n1 (configuration not stated) ?
Pf growth 48h: inconclusive; HCV inhibitor: -4.2%; Pf growth 96h: 70.8%; HCMV inh: -20.3

What do the screens show for `CCC(C)(C)NC(=O)Nc1cc(Cl)ccc1OC`?
Pf growth 48h: inconclusive; HCV inhibitor: inconclusive; Pf growth 96h: -0.5%; HCMV inh: -61.5*

What do the screens show for `CC(=O)N1CCSc2ccc(S(=O)(=O)Nc3ccccc3C)cc21`?
Pf growth 48h: inconclusive; HCV inhibitor: 11.2µM*; Pf growth 96h: inconclusive; HCMV inh: -12.2

Results for Cc1cc(C)cc(C(O)c2ncc(-c3ccccc3C)[nH]2)c1 (configuration not stated) ?
HCMV inh: -11.1

How did CCCc1cc(=O)oc2c(CNc3ccc(OCC)cc3)c(O)ccc12 do in these assays?
Pf growth 48h: inconclusive; HCV inhibitor: inconclusive; Pf growth 96h: inconclusive; HCMV inh: -19.6

What do the screens show for `CCN(CC)CCNC(=O)c1ccc2c(=O)n3nc(Nc4cccc(Cl)c4C)sc3nc2c1`?
HCMV inh: -32.3

What do the screens show for `O=C(/C=C/c1ccc(Cl)cc1Cl)c1ccc[nH]1`?
Pf growth 48h: -17.2%; HCV inhibitor: 1.1%; Pf growth 96h: 3.6%; HCMV inh: 44.0

Results for C=CCNC(=O)CSc1nnc(-c2cccc(S(=O)(=O)N3CCOCC3)c2)o1 ?
HCMV inh: 6.5

Results for C=CCN1[C@@H](C)[C@@H](c2ccccc2)Oc2c(Cl)cccc2S1(=O)=O ?
HCMV inh: -27.6

What do the screens show for `O=C(COc1ccccc1F)Nc1ccc2nc(SCC(=O)N3CCOCC3)sc2c1`?
HCMV inh: -68.5*

How did CCCCOc1ccc(-n2nc(C)cc2C)nn1 do in these assays?
Pf growth 48h: 49.7%; HCV inhibitor: 8.5%; Pf growth 96h: inconclusive; HCMV inh: -82.4*

What do the screens show for `Cc1n[nH]c(=S)n(/N=C/c2cccc([N+](=O)[O-])c2)c1=O`?
Pf growth 48h: 1.65µM*; HCV inhibitor: 0.2%; Pf growth 96h: inconclusive; HCMV inh: 39.0

Results for Cc1ccc(S(=O)(=O)c2cn(CC(=O)Nc3ccc4c(c3)OCO4)c3ccccc3c2=O)cc1 ?
HCMV inh: 7.8

Results for COc1cc(C(CCN2CCCCC2)c2c(OC)cc(OC)c3c(-c4ccccc4)cc(=O)oc23)cc(OC)c1OC (configuration not stated) ?
Pf growth 48h: 10.4µM*; HCV inhibitor: -25.8%; Pf growth 96h: 5.86µM*; HCMV inh: 22.7

What do the screens show for `Cn1nc(C(F)(F)F)c(-c2cccc(C(F)(F)F)c2)c1NC(=O)c1nccnc1C(=O)O`?
Pf growth 48h: 20.5%; HCV inhibitor: 23.2%; Pf growth 96h: 7.0%; HCMV inh: 21.1

What do the screens show for `CCN(CC)C1=CC(=[N+]2CCCC2)CC(C)(C)C1`?
Pf growth 48h: 1.31µM*; HCV inhibitor: inconclusive; Pf growth 96h: 0.37µM*; HCMV inh: -95.4*

What do the screens show for `O=C(CSC1=Nc2ccccc2N=C(c2ccc(F)cc2)C1)Nc1ccc(Cl)cc1`?
HCMV inh: -5.6

Results for O=C(Nc1ccc(N2CCN(C(=O)c3cccs3)CC2)cc1)c1ccc(Br)o1 ?
Pf growth 48h: 11.7µM*; HCV inhibitor: inconclusive; Pf growth 96h: inconclusive; HCMV inh: 0.0

What do the screens show for `CC(=O)/C(C#N)=C1\NC(=O)C(Cc2ccc(F)cc2)S1` (configuration not stated)?
Pf growth 48h: inconclusive; HCV inhibitor: -3.9%; Pf growth 96h: -12.0%; HCMV inh: -83.2*

What do the screens show for `COc1cccc(/C=C(/C#N)c2ccc(F)cc2)c1OCc1cccc(C(=O)O)c1`?
Pf growth 48h: -6.2%; HCV inhibitor: 11.1%; Pf growth 96h: 19.4%; HCMV inh: 120.5

Results for O=C(Nc1ccc(O)cc1)c1ccc(NC(=O)C2CCCO2)cc1 (configuration not stated) ?
Pf growth 48h: 20.5%; HCV inhibitor: 2.1%; Pf growth 96h: inconclusive; HCMV inh: -63.3*

How did Cc1oc(-c2ccc(Cl)cc2)nc1CSCC(=O)NC1CCN(Cc2ccccc2)CC1 do in these assays?
Pf growth 48h: 24.1%; HCV inhibitor: 3.98µM*; Pf growth 96h: 14.7µM*; HCMV inh: -84.8*

How did N#CCC(CNc1ncc(C(F)(F)F)cc1Cl)OC(=O)c1c(F)cccc1F (configuration not stated) do in these assays?
HCV inhibitor: 9.1%; HCMV inh: -29.7

What do the screens show for `O=C(Nc1ccc(S(=O)(=O)Nc2ncccn2)cc1)c1ccc(F)c(S(=O)(=O)N2CCOCC2)c1`?
Pf growth 48h: -7.4%; HCV inhibitor: 5.5%; Pf growth 96h: -15.6%; HCMV inh: 20.9

Results for CN1CCN(c2nc(-c3ccccc3)c3cc(Cl)ccc3n2)CC1 ?
Pf growth 48h: inconclusive; HCV inhibitor: -13.3%; Pf growth 96h: 5.3%; HCMV inh: 10.2

Results for CCN(/N=C/C=C/c1ccccc1)c1cc(=O)n(C)c(=O)[nH]1 ?
Pf growth 48h: inconclusive; HCV inhibitor: -1.4%; Pf growth 96h: 7.38µM*; HCMV inh: -2.6

How did O=C(Nc1cccnc1)c1cc(-c2cccnc2)nc2ccc(Br)cc12 do in these assays?
Pf growth 48h: 1.17µM*; HCV inhibitor: -29.2%; Pf growth 96h: 1.17µM*; HCMV inh: 82.9

How did Cc1c(C(=O)N/N=C/c2c(O)ccc3ccccc23)nnn1-c1nonc1N do in these assays?
Pf growth 48h: inconclusive; HCV inhibitor: inconclusive; Pf growth 96h: -0.7%; HCMV inh: -98.5*

How did O=C(CSc1ccc(-c2ccncc2)nn1)c1ccc(Cl)cc1 do in these assays?
Pf growth 48h: -18.8%; HCV inhibitor: 2.9%; Pf growth 96h: 14.0%; HCMV inh: -13.3

What do the screens show for `COc1ccc(-c2nn(-c3cccc(F)c3)c3c2cnc2cc(OC)c(OC)cc23)cc1`?
HCMV inh: 13.4
